From PubChem BioAssay
Hits are enriched below; roughly 6% of the tested compounds scored in any of these assays.
DRD3 antagonist = D3 dopamine receptor (human) antagonism | AID 652054 | D3R cells, DiscoveRx beta-arrestin luminescence, antagonist mode; active compounds read low | P35462 | max response, negative = inhibition, % | actives 2.5% (n = 360,000); in the data active = max response below about -50%; inconclusive = no clear call, values can overlap the other calls; note: % is set by controls: 0 for no effect and ±100 for the full control effect
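Cells expressing the human receptor were seeded at 1500 cells/well, incubated overnight at 37 degrees C in 5% CO2, then exposed to library compounds with dopamine controls for 90 minutes at 37 degrees C before luminescent detection.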
D1 antagonist = human D1 dopamine receptor antagonism | P21728 | HEK293 TREx D1 cells, calcium flux, dopamine EC80; active compounds read low | activity change, negative = inhibition, % at 10 µM | actives 3.2% (n = 360,000); in the data active = activity change below about -30%; note: % is set by controls: 0 for no effect and ±100 for the full control effect
Target sequence (P21728 whole entry, looked up): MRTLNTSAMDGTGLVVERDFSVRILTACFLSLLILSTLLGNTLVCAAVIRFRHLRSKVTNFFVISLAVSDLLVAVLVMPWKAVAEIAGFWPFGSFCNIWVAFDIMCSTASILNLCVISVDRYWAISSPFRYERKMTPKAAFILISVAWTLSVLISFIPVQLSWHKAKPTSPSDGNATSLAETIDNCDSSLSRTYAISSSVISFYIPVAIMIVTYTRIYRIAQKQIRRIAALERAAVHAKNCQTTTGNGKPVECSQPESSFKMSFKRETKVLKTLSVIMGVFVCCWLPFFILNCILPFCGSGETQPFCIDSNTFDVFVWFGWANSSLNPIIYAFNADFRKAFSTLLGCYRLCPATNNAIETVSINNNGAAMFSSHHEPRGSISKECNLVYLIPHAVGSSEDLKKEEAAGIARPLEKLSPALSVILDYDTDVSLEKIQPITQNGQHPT
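Tetracycline-induced HEK293 T-REx cells with force-coupled D1 receptor were loaded with a no-wash calcium dye. Compound was added after a 10 s baseline and read kinetically for 180 s; EC80 dopamine was then added and calcium flux followed another 180 s.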
D1 agonist = agonists of human D1 dopamine receptor | actives 1% (n = 360,000) | activation, % at 2 µM | P21728 | AID 504660 | HEK293 T-REx D1 cells, calcium flux, agonist mode; in the data active = activation above about 30%; note: 0% is about no effect
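Agonism was scored from calcium flux recorded over 180 s (1 read/s) after pintool compound addition, following a 10-cycle baseline. Cells were inducible force-coupled HEK293 TREx D1, plated overnight at 30 C and loaded with no-wash calcium dye.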
D3 ag = activates the human D3 dopamine receptor; P35462; D3R DiscoveRx beta-arrestin cells, luminescence, 90 min; max activation, %; actives 0.58% (n = 410,000); in the data active = max activation above about 30%; note: 0% is about no effect
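Agonist-mode cell screen: cells plated at 1500/well and incubated overnight at 37 °C, then exposed to library compounds for 90 min at 37 °C. Detection reagent was added for 30–60 min at room temperature, and luminescence was read.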
D1 PAM = enhances dopamine response at the human D1 receptor | HEK293 TREx D1 cells, calcium flux, dopamine EC20 potentiation | potentiation, % at 10 µM | actives 0.036% (n = 360,000) | AID 504651; in the data active = potentiation above about 30%; note: 0% is about no effect
* marks the source's active call; other numbers are inactive results; ? = inconclusive; · = no result given; ! = not confirmed by another sample.

SMILES | DRD3 antagonist | D1 antagonist | D1 agonist | D3 ag | D1 PAM
CCOc1ccc(C(=O)C(CCC(CN(C)C)C(=O)c2ccc(OCC)cc2)CN(C)C)cc1 (stereo not given) | -84.9* | 12.6 | 35.5* | -13.0 | -10.2
Cc1[nH]n(-c2ccccc2)c(=O)c1/C=N/n1c(C)nc2ccccc2c1=O | -52.0* | 16.2 | 2.0 | 4.0 | 0.6
Cc1cccc(C(=O)NNC(=O)c2c(O)c3ccccc3n(C)c2=O)c1 | 57.8 | 2.3 | 17.3 | 30.5* | 0.2
CNC(=S)N1CCN(C(c2ccccc2)c2ccccc2)CC1 | 4.9 | -2.0 | -0.5 | -3.5 | -6.3
O=C(Cc1ccccc1)N1CCC(c2nc(-c3ccc(F)cc3)no2)CC1 | 27.9 | -10.7 | 15.9 | 30.9* | -5.1
Cc1ccc(S(=O)(=O)N(Cc2cccc(F)c2)C(=O)N2CCN(C)CC2)cc1 | 2.1 | -4.1 | 1.4 | 1.8 | -1.9
CC(=O)c1cc(-c2ccc(F)cc2)n(CCC(=O)NC2CCCCC2)c1C | · | 2.2 | 1.0 | -6.1 | -5.5
COc1cc(/C=C2\COC/C(=C\c3cc(OC)c(OC)c(OC)c3)C2=O)cc(OC)c1OC | -62.7* | 7.4 | 0.6 | -11.8 | 3.2
CC(NC(=S)NCCc1ccccc1)C(c1cccs1)N1CCN(Cc2ccccc2)CC1 (stereo not given) | -79.4* | -20.4 | 4.1 | -12.6 | -7.2
CCn1c(/C=C/c2ccccc2C)nc2ccccc2c1=O | -9.3 | -4.2 | 3.7 | -3.5 | -2.7
Clc1ccccc1OCCCCN1CCNCC1 | ? | -1.9 | 1.6 | -12.8 | -2.6
Cc1ccc(NC(=O)Cc2nc(-c3c[nH]c(C(=O)N4CCCC4)c3)cs2)c(C)c1 | 26.1 | -12.9 | -0.3 | 1.0 | -2.6
C[C@H](CO)N1C[C@H](C)[C@@H](CN(C)Cc2ccc3c(c2)OCO3)Oc2c(NS(=O)(=O)c3cn(C)cn3)cccc2C1=O | 18.1 | · | · | 19.5 | ·
CCN(C(=O)CN1C(=O)NC2(CCCc3ccccc32)C1=O)c1ccc(F)cc1 (stereo not given) | -14.6 | 3.3 | 13.3 | 3.0 | -4.5
CCOC(=O)C1CCN(Cc2cnc(Oc3ccc(C(C)(C)C)cc3)s2)CC1 | -93.2* | 7.7 | 29.5 | -1.1 | -5.6
O=C(/C=C/c1cccc(OCc2ccccc2)c1)c1cccnc1 | -13.7 | -37.1* | 9.3 | 4.5 | -7.0
CO[C@@H]1[C@@H](O[C@@H]2O[C@H](C)[C@@H](O[C@H]3C[C@@](C)(O)[C@@H](OC(=O)CC(C)C)[C@H](C)O3)[C@H](N(C)C)[C@H]2O)[C@@H](CC=O)C[C@@H](C)C(=O)/C=C/C2OC2C[C@@H](C)OC(=O)C[C@H]1OC(C)=O (stereo not given in full) | · | · | · | 9.5 | ·
CCCc1cc(C(=O)NNC(=S)NC2CCCCC2)cs1 | ? | -9.3 | 2.0 | -18.2 | 2.7
Cc1ccc(C)n1-c1c(C(=O)NCCCN2CCN(c3ccc(F)cc3)CC2)sc2ncccc12 | · | -56.3* | 0.7 | -20.9 | -4.7
CC(=O)Nc1ccc(S(=O)(=O)N2CCN=C2SCc2ccc(F)cc2)cc1 | 21.6 | -26.2 | 36.5* | 3.1 | -19.8
Cc1ccc(Oc2cnc3ccccc3n2)cc1 | 15.5 | 1.1 | 3.2 | -1.5 | 1.3
COc1cccc(N(Cc2nnc3n2CCCCC3)C(=O)Nc2cccc(Cl)c2)c1 | · | 5.9 | 1.3 | 0.2 | -0.7
CN(Cc1nc(Cc2cccc(C(F)(F)F)c2)no1)C1CC(C)(C)NC(C)(C)C1 | 5.5 | 6.7 | 1.9 | 15.5 | -2.4
CCOc1ccc(-c2nnn(CC(=O)c3ccc4c(c3)OCCO4)n2)cc1 | 15.4 | 6.1 | 11.4 | 36.8* | -1.4
CCOc1ccc(CCn2c(-c3ccco3)nc3ccccc3c2=O)cc1OCC | 28.1 | -20.1 | 0.8 | 35.9* | -5.8
SMILES | DRD3 antagonist | D1 antagonist | D1 agonist | D3 ag | D1 PAM
COc1ccc(NC(=O)C2CCN(c3cnccn3)CC2)cc1Cl | 7.9 | -58.0*! | 5.0 | 1.7 | -5.7
O=C(COc1ccccc1F)NNC(=O)Cc1ccc(S(=O)(=O)N2CCOCC2)s1 | 9.8 | -26.1 | 1.3 | 3.8 | -2.7
CN(CC(=O)Nc1ccccc1Cl)C(=O)Cn1cnc2ccccc2c1=O | 7.2 | 1.1 | 2.5 | 8.1 | 0.1
Cc1nc2ccc(S(=O)(=O)N(C)CC(=O)Nc3cccc(C(F)(F)F)c3)cc2s1 | · | -33.2* | 17.8 | 1.3 | -2.2
COc1ccccc1CCNC(=O)Cn1ccc2cc(S(=O)(=O)N3CCCCC3)ccc21 | · | -8.8 | 5.4 | 0.8 | -0.3
CC1CCN(C(=O)C2CCCN(c3ncnc4c3nc3n4CCCCC3)C2)CC1 (stereo not given) | 7.1 | -37.3* | 0.3 | 4.1 | 0.0
CCOC(=O)/C(=C\c1ccc(Cl)cc1)c1nc2sc(C)c(C)c2c(=O)[nH]1 | -63.0* | 19.6 | 0.4 | 1.3 | -3.0
Cc1cc(C)n(/N=C/c2ccccc2O)c(=O)c1 | 3.1 | -2.0 | 5.1 | 6.8 | 3.0
COCCOC(=O)c1c(C)oc2ccc(NS(=O)(=O)c3ccc(C)cc3)cc12 | -3.9 | -8.2 | 11.3 | 4.1 | 1.9
Clc1ccc(OCc2cc(-c3ccccc3)no2)cc1Cl | 20.0 | -3.0 | 16.4 | -13.2 | -2.8
COC(=O)c1ccc2c(=O)n(Cc3ccc(C(=O)NCCCN4CCC(C)CC4)cc3)c(=S)[nH]c2c1 | 0.0 | -42.1* | 0.3 | -18.8 | -10.8
O=c1[nH][nH]c(-c2ccccc2)c1C=Nc1cccc(Cl)c1 | ? | -33.8* | 0.0 | 0.4 | -9.8
O=C(NCC(c1ccc(F)cc1)N1CCOCC1)c1ccccc1F (stereo not given) | 10.1 | -39.0* | 1.0 | -2.6 | -9.1
Fc1cccc(Nc2nc(N3CCOCC3)nc(N3CCOCC3)n2)c1 | -5.8 | 1.1 | 1.6 | 1.2 | -9.4
CCCCN(C(=O)c1cc2c(s1)CCC2)c1c(N)n(CCC)c(=O)[nH]c1=O | 13.2 | -3.7 | 1.1 | 0.9 | -4.8
Cc1c(C(=O)N2CCOCC2)c(S(=O)(=O)Nc2cccc(C#N)c2)c(C)n1C | 4.7 | -49.5* | 1.6 | 1.5 | -3.3
O=S(=O)(CCSc1nc2ccccc2o1)c1nc2ccccc2s1 | -61.8* | -13.6 | 8.3 | -11.5 | -6.3
COc1cc(CNc2ccc3[nH]c(=O)[nH]c3c2)cc(Br)c1OCc1ccc(F)cc1 | 13.5 | -5.5 | 0.7 | 32.9*! | -1.4
CCN1CCN(c2ccccc2NC(=O)C(C)Oc2ccc(C(C)=O)cc2)CC1 (stereo not given) | 5.2 | -49.3* | -0.4 | -20.8 | -3.8
COc1ccc(NC(=O)CSc2nc3sc(C)cc3c(=O)n2C)c(OC)c1 | 3.3 | 4.0 | 11.4 | 23.8 | -6.8
C(=C\c1ccccc1)/CN1CCN(C(c2ccccc2)c2nnnn2-c2ccc3c(c2)OCCO3)CC1 (stereo not given) | -74.5* | · | · | -6.4 | ·
O=C(/C=C/c1cccs1)N1CCc2ccccc21 | 12.0 | -36.2* | 1.3 | 1.6 | -7.9
NC(=O)c1ccc(N2CCC(C(N)=O)CC2)c([N+](=O)[O-])c1 | -17.3 | 11.7 | 2.2 | -2.7 | 2.2
